About 13,000 (3.2%) of roughly 400,000 compounds were called active. Another 18% or so got no clear call; they are omitted. Only a selection was taken, and actives are over-represented in it overall. Values without a mark were called inactive. Calls come from the whole dose curve; as a rule, active = well fitted cell-killing curve with a large enough effect; inconclusive = small, poorly fitted or top-dose-only effect, or effect the other way; inactive = flat fitted curve, though single readings scatter.
% is set by controls: 0 for no effect and ±100 for the full control effect; potency is the fitted concentration of half-maximal effect.

The nature of this assay: qHTS assay for MDR1-selective chemotherapeutics: Primary screen using the drug-selected MDR subline cells KB-V1. Note: nearly all actives have a fitted effect of over 60% in size. The note with it: KB-V1 MDR cells viability, CellTiter-Glo, 72 h; series mostly up to 46.1 µM; activity change, negative = cytotoxicity: at the top concentration. The procedure, abridged: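 qHTS viability screen in drug-selected KB-V1 MDR cells: 72 h compound treatment at 37 degrees C, ATP luminescence end point.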
(In general: In qHTS, concentration-response curves come from the screen itself.)
For the compound `Cn1c(=O)c2c(nc(SCC(=O)Nc3ccc(F)cc3)n2Cc2ccccc2)n(C)c1=O`, the “activity change, negative = cytotoxicity” value is 12.7%.
For `COc1ccc(NC(=O)CSc2nnnn2-c2cccc(OC)c2)cc1`, the “activity change, negative = cytotoxicity” value is 10.7%.
Still for that read-out and setting: for `COc1cccc(CNCc2c(C(=O)O)n(Cc3ccc(C)cc3)c3cc(C)ccc23)c1OC` the value was -12.2%.
With `CCOc1cccc2c1N[C@@H](c1ccc(C(=O)O)cc1)[C@H]1CC=C[C@@H]21`, the “activity change, negative = cytotoxicity” value is 17.3%.
The same measure, in the same setting: for `O=C(NCc1cccc(C(F)(F)F)c1)c1ccc2sc(COCCO)nc2c1` the value was 2.2%.
`COc1cc(Cl)c(C)cc1NC(=O)CSc1nnc(-c2ccco2)n1CC(C)C`: the Potency was 4.11 µM (active).
`COc1cc(OC)cc(C(=O)NCCc2csc3nc(-c4ccccc4F)nn23)c1`: the “activity change, negative = cytotoxicity” value was -5.31%.
On to `COc1ccc([N+](=O)[O-])cc1NC(=O)C(C)OC(=O)C1c2ccccc2Oc2ccccc21` (stereo unspecified), for which the Potency was 9.2 µM (active).
Consider `Cc1ccc(C(=O)NNC(=O)C(C)Oc2ccc3ccccc3c2)o1` (stereo unspecified), for which the “activity change, negative = cytotoxicity” value was -25.8%.
`CCNC(=O)CC1C(=O)N(c2ccc(F)cc2)C(=O)N1Cc1cccs1` (stereo unspecified): the “activity change, negative = cytotoxicity” value is 0%.
The same measure, in the same setting: under `COCCNC(=O)c1cc2c(Br)ccc(Br)c2nc1N` stands 0%.
On the same count and under the same terms, for `COc1ccc(Br)cc1CN1CCN(C(=O)c2cccc(OC)c2OC)CC1` the value was -7.38%; for `CC(C)C[C@@H]1Cc2[nH][nH]c(=O)c2[C@H](CCc2ccccc2)O1`, -23.4%.
For the compound `CCN(CC)CCn1c(N)c(S(=O)(=O)c2ccccc2)c2nc3ccccc3nc21`, the “activity change, negative = cytotoxicity” value is -23.5%.
On the same count and under the same terms, under `COc1ncnc2c1ncn2CCCNCCN1CCOCC1` stands 70.3%; under `Cc1cccc(Nc2nc(-c3ccccc3)cs2)n1`, 3.01%.
For the compound `CCOC(=O)CSC1=Nc2ccccc2C2=NC(CCC(=O)NCc3ccc(F)cc3)C(=O)N12` (stereo unspecified), the “activity change, negative = cytotoxicity” value was 8.51%.
On the same count and under the same terms, under `CN(C)c1cccc2ccccc12` stands 12.3%; under `O=C1NC[C@H](Cc2ccc(O)cc2)N(C[C@H]2CCCN2C[C@H](Cc2ccccc2)N2C[C@H](Cc3ccccc3)N(CCc3ccccc3)C(=O)C2=O)C1=O`, 10.8%; under `O=C(O)c1ccccc1-c1cccc2nncn12`, 0.0342%.
On the same count and under the same terms, under `CCCCCn1c(=O)[nH]c2cc(C(=O)Nc3ccc(F)cc3)ccc2c1=O` stands -4.83%; under `O=C1C(Sc2cccc(F)c2)=C[C@@]2(O)CC[C@@H](O)[C@]1(Sc1cccc(F)c1)[C@H]2O`, -13.7%.
As to `Cc1cc([N+](=O)[O-])ccc1NC1CCCC1`, the Potency is 16.4 µM (active).
Take `Cc1ccc(NS(=O)(=O)c2ccc(C(C)(C)C)cc2)cn1`: the “activity change, negative = cytotoxicity” value was -22.7%.
The same measure, in the same setting: under `Cc1cccc(N2CCN(c3ccc(C(=O)O)cc3NC(=O)c3ccccc3F)CC2C)c1` (stereo unspecified) stands 7.99%; under `Cc1ccc(S(=O)(=O)c2nnn3c2nc(N2CCN(c4ccccc4F)CC2)c2cc(Cl)ccc23)cc1C`, 0%.
Same read-out and setting: for `O=[N+]([O-])c1c(NCCO)cc(Sc2nc3ccccc3s2)c2nonc12` the value was -3.18%; for `O=C(C1CCCO1)N1CCN(C(=O)C23CC4CC(CC(C4)C2)C3)CC1` (stereo unspecified), 18.8%.
On the same count and under the same terms, under `CC(C)C1CC2=C(C(=O)OC(C)(C)O2)C(c2ccc(F)cc2)O1` (stereo unspecified) stands 5.18%; under `CS(=O)(=O)c1ccc2nc(NC(=O)c3ccc(Cl)nc3)sc2c1`, 0.805%; under `COc1ccc(CC(=O)Nc2ccc3c(c2)CCC3)cc1S(=O)(=O)N1CCOCC1`, 0%.
Take `N#CCSc1nc2ccc(N3CCOCC3)cc2c(=O)n1CCc1ccccc1`: the Potency is 3.26 µM (active).
For the compound `O=C(c1cc(C2CCCCN2S(=O)(=O)c2ccccc2)on1)N1CCOCC1` (stereo unspecified), the “activity change, negative = cytotoxicity” value is 4.3%.
The same measure, in the same setting: under `C[C@@H]1CN([C@@H](C)CO)C(=O)c2cc(Br)cnc2O[C@@H]1CN(C)C(=O)C1CCCCC1` stands -14.1%; under `CCCCCC(=O)N1C[C@H](O)[C@@H](n2cc(COC(=O)c3ccccc3)nn2)C[C@@H]1c1ccc(C)cc1`, 8.62%.
Regarding `CCc1nc2c(OCc3ccccc3)cccn2c1N(C)C(=O)c1ccco1`, the “activity change, negative = cytotoxicity” value was -2.97%.
The same measure, in the same setting: for `COc1ccc(-c2cc3nc(NCCOc4ccccc4)ccn3n2)cc1` the value was -1.29%; for `CCc1ccc2ncc(C(=O)c3ccccc3)c(N3CCOCC3)c2c1`, -2.87%; for `O=C(CSc1ncc(-c2ccccc2)[nH]1)Nc1ccc(F)cc1F`, -13.2%.
Still for that read-out and setting: for `COc1ccc(S(=O)(=O)N2CCN(C(=O)NC3CCCCC3)CC2)cc1` the value was 2.42%; for `CN(C1CCS(=O)(=O)C1)S(=O)(=O)c1ccc2ccccc2c1` (stereo unspecified), -7.48%.
`CN1CCN(CCCCOc2ccccc2-c2ccccc2)CC1`: the “activity change, negative = cytotoxicity” value was 9.51%.
On the same count and under the same terms, under `Nc1ccccc1-c1nc2ccncc2[nH]1` stands -2.3%; under `COc1ccc(CSc2nnnn2-c2ccc(C(=O)O)cc2)cc1`, 0%.
Still for that read-out and setting: under `COc1ccc(C)cc1NC(=O)COCc1cc(-c2cccs2)on1` stands -7.37%; under `Cn1c(=O)nc2n(-c3ccc(Br)cc3)c3cccc(Cl)c3cc-2c1=O`, -4.35%.
As for `Cc1ccc(OCCCCN2CCCCC2)c(Br)c1`, the Potency is 16.4 µM (active).
For `CCc1nc2ccc(C(=O)NCCNC(C)=O)cn2c1N(CC)Cc1cccc(Br)c1`, the “activity change, negative = cytotoxicity” value is 5.36%.
Turning to `CCCCCNC(=O)c1cccnc1SCC(=O)Nc1ccccc1OC`, the Potency was 6.51 µM (active).
For `Nc1cc(N2CCCCCC2)c2nonc2c1[N+](=O)[O-]`, the Potency was 8.2 µM (active).
In the case of `O=C(c1cnn(-c2ccc(F)cc2)c1-n1cccc1)N1CCN(c2ccc(F)cc2)CC1`, the Potency was 23.1 µM (active).
In the case of `Nc1ncnc2c1ncn2[C@@H]1O[C@H](CNC(=O)[C@H](N)Cc2cccnc2)[C@@H](O)[C@H]1O`, the “activity change, negative = cytotoxicity” value is 6.11%.
For the compound `CC1(C(=O)NCc2ccccc2)CN(S(C)(=O)=O)CC(=O)N1CC(F)(F)F` (stereo unspecified), the “activity change, negative = cytotoxicity” value was 5.12%.
Take `COC(=O)c1ccc2nc(-c3cccc(Br)c3)c(Cc3ccc(OC)cc3C)n2c1`: the “activity change, negative = cytotoxicity” value was -3.51%.
Consider `O=C(OCc1ccccc1)N1CCC2CC1c1cc(N3CCN(S(=O)(=O)c4cc(Cl)cc(Cl)c4)CC3)ccc12` (stereo unspecified), for which the “activity change, negative = cytotoxicity” value was -9.13%.
In the case of `COc1cccc(CNC(=O)CN2C(=O)CCc3cc(S(=O)(=O)N4CCOCC4)ccc32)c1`, the “activity change, negative = cytotoxicity” value was -9.66%.
The same measure, in the same setting: for `CC(C)(O)C#Cc1ccc(CN2CCC(CO)(CCc3ccccc3)CC2)cc1` the value was -12.5%; for `CCOC(=O)c1ccc(NC(=O)C2CC(=O)N(c3ccc4c(c3)OCCO4)C2)cc1` (stereo unspecified), 4.09%; for `CCC(=O)N1CCc2cc(S(=O)(=O)NC(Cc3ccccc3)C(=O)NCc3ccccc3)ccc21` (stereo unspecified), 4.74%.
Consider `O=C(NCc1ccc(F)cc1)c1cc(C2CCCCN2C(=O)c2ccccn2)on1` (stereo unspecified), for which the “activity change, negative = cytotoxicity” value is 5.02%.
Take `Cc1cc(NC(=O)CSc2nnc(-c3ccco3)n2N)no1`: the “activity change, negative = cytotoxicity” value is -12.3%.
Regarding `O=C(Nc1cccc2ccccc12)N1CCN(Cc2ccc3c(c2)OCO3)CC1`, the Potency is 16.4 µM (active).
Consider `NC(=O)C1CCN(c2ncc(-c3ccc(Cl)cc3)s2)CC1`, for which the “activity change, negative = cytotoxicity” value was 13.3%.
As to `c1ccc(-c2nc(NCc3ccco3)c3ccccc3n2)cc1`, the Potency was 23.1 µM (active).
As for `O=c1oc2ccccc2cc1-c1cn(-c2ccccc2)c(=S)[nH]1`, the Potency was 5.8 µM (active).
In the case of `CC(=O)Nc1cccc(-c2cc3nc(NCc4cccnc4)n(C)c(=O)c3s2)c1`, the “activity change, negative = cytotoxicity” value was 2.7%.

The values are drawn from PubChem BioAssay AID1347076 (National Center for Advancing Translational Sciences (NCATS), 2019).
